HepG2 viability: kills HepG2 cells in TGF-b inhibitor counter-screen; actives 0.76% (n = 410,000); HepG2 CAGA-GFP viability, ATP luminescence, 18 h; AID 588856; Potency, µM (titrated, usually from 46.1 µM), inactives show top-dose activity change, negative = cytotoxicity, most hits filed as cytotoxic; also: potency is read from the fitted curve at half-maximal effect
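HepG2 CAGA-GFP cells (1000/well, DMEM with 1% FBS) received compound, then TGF-beta at 500 pg/mL final, and were incubated 18 hours at 37 degrees C. Viability was read by CellTiter-Glo luminescence. Media-only wells were set as complete cell-killing and DMSO as no toxicity.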
TGFb inhibitor: TGF-b pathway inhibition; AID 588855; actives 1.2% (n = 410,000); Potency, µM (titrated, usually from 46.1 µM), without a hit: top-dose activity, negative = inhibition, usual class: inhibitors; HepG2 CAGA-GFP TGF-b/SMAD3 reporter, GFP fluorescence, 18 h; TGF-beta stimulated, 500 pg/mL final; also: potency is read from the fitted curve at half-maximal effect; % is scaled to controls: 0 for no effect and ±100 for the full control effect; nearly all actives have a fitted effect of over 65% in size
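Read-out: total well GFP (ex488/em500-530) summed from mean per-cell fluorescence. Cells: HEPG2 CAGA-GFP, 1% FBS DMEM, 18 h at 37 degrees C with 500 pg/mL final TGF-beta. Unstimulated wells served as the full-inhibition control; stimulated DMSO wells = 0%.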
mIDH1 inhibitor: blocks human mutant IDH1 R132H enzyme | IDH1-R132H enzyme, NADPH consumption, diaphorase/resazurin fluorescence | O75874 | actives 0.093% (n = 390,000) | Potency, µM (series often up to 76.6 µM), for the others: top-dose activity change, negative = inhibition, hits mostly inhibitors | AID 602179; also: potency is read from the fitted curve at half-maximal effect; % is scaled to controls: 0 for no effect and ±100 for the full control effect; nearly all actives have a fitted effect of over 65% in size
Target sequence (O75874 whole entry R132H, stated change not applied): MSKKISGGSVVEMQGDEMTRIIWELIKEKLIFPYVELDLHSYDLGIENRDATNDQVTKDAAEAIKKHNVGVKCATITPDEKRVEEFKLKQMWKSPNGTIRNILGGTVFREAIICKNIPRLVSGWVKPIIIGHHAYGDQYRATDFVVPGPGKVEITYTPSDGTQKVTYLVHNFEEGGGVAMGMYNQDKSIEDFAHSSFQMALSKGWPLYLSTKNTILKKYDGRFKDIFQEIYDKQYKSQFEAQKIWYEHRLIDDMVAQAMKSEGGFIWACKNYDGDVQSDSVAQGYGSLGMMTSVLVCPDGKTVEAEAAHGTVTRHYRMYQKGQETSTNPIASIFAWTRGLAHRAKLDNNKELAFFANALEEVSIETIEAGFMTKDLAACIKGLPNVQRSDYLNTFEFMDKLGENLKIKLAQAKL
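IDH1-R132H (0.5 ug/mL dispensed) in pH 7.5 Tris buffer was preincubated 30 min with compound, then given a substrate mix of 0.016 mM NADPH and 2 mM alpha-KG for 80 min at room temperature; remaining NADPH was read by diaphorase/resazurin fluorescence.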
ATXN viability: cell viability loss in ATXN counter-screen; S2 cells (HEK-293 line with an ATXN2-luciferase reporter) viability, CellTiter-Fluor protease fluorescence, 24 h; Potency, µM (doses to about 56.7 µM), most hits filed as cytotoxic; actives 0.49% (n = 400,000); also: potency is read from the fitted curve at half-maximal effect; nearly all actives have a fitted effect of over 40% in size
LDHA inh: inhibitors of human lactate dehydrogenase A; P00338; purified LDHA, NADH/diaphorase-resazurin fluorescence; active compounds read low; activity change, % (values are at about 110 or 230 µM); actives 0.15% (n = 480,000); AID 1347041; in the data active = activity change below about -30%; inconclusive = mostly about -25% to -30%;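 also: plate controls were DMSO wells for no effect and wells without enzyme for full effect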
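Human LDH5 at 2 nM final in Tris HCl pH 7.4 with 0.06 mM NADH and 0.2 mM pyruvate, reacted 5 minutes at room temperature. Remaining NADH coupled via diaphorase/resazurin; resorufin fluorescence read at 0 and 20 minutes, normalized to enzyme-free and DMSO wells.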
ATXN2 expr inh: reduces ATXN2 reporter expression in HEK-293 cells | HEK-293 ATXN2-luciferase reporter, luminescence, 24 h | Potency, µM (highest dose often 57 µM), for the others: top-dose activity change, negative = inhibition, hits mostly inhibitors | actives 0.72% (n = 360,000) | AID 1745845; also: potency is read from the fitted curve at half-maximal effect; % is scaled to controls: 0 for no effect and ±100 for the full control effect; nearly all actives have a fitted effect of over 55% in size
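ATXN2-luciferase reporter cells (luciferase flanked by upstream and downstream ATXN2 gene portions) were treated 24 h at 37 °C with compounds at up to 57 uM. SteadyGlo luminescence gave expression; GF-AFC fluorescence gave viability.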
Numbers without * were called inactive; i = inactive; ? = inconclusive; nt = not tested or not shown. Most compounds without a hit are left out; they make up all but 2.2% or so of the library. Unless noted, calls follow the shape of the dose curve; as a rule, active = well fitted curve in the direction sought with a large enough effect; inconclusive = small, poorly fitted or top-dose-only effect, or another doubt; inactive = no such curve, though single readings can be large; an effect the other way counts as inactive or inconclusive.

SMILES | HepG2 viability | TGFb inhibitor | mIDH1 inhibitor | ATXN viability | LDHA inh | ATXN2 expr inh
O=C(NNC(=O)c1cccc(Cl)c1)NNC(=O)c1cccc(Cl)c1 | -1% | -3% | 5% | i | -1 | -5%
CCOc1ccc2nc(Cl)c(C3CC(c4ccco4)=NN3S(=O)(=O)c3ccccc3)cc2c1 (centres undefined) | -40% | 11% | 8% | i | -1 | -1%
CCc1ccccc1NC(=O)CN1CCCN(Cc2cc(C)ccc2C)S1(=O)=O | -35% | 18µM* | 2% | nt | -6 | nt
CC1(C)CC(NC(=O)c2ccc(Cl)c(S(=O)(=O)N(Cc3ccccc3)c3ccccc3)c2)CC(C)(C)N1 | 18µM* | ? | 0% | nt | -7 | ?
Cc1cc(N2CCN(C(=O)c3ccco3)CC2)n2nc(-c3cccc(Cl)c3)cc2n1 | -22% | ? | 0% | nt | 0 | 20µM*
Cc1ccc(NC(=O)c2c(C)oc3ccc(O)c(CN(C)Cc4ccccc4)c23)c(C)c1 | -22% | nt | nt | nt | 3 | nt
O=C(CSc1nc(-c2cccs2)cc(C(F)(F)F)n1)NC1CCCCC1 | nt | nt | nt | nt | 0 | nt
CCOC(=O)/C(=C/c1ccc(N2CCC(c3ccccc3)=N2)cc1)C(C)=O | -32% | 1% | 7% | nt | 2 | 1.9µM*
CSc1c[n+]2c(n1C)CCC2 | -1% | -14% | 2% | i | -34* | 1%
CN(C)CCCNS(=O)(=O)c1ccc(NC2CCCCCC2)c([N+](=O)[O-])c1 | -171% | 22µM* | 3% | i | 3 | -36%
COc1ccc2c(-c3ccc(OCCN4CCCCC4)cc3)c(-c3ccccc3OC)sc2c1 | 13µM* | ? | -3% | nt | -2 | ?
CC(=O)c1ccc(-c2cccc(C3C4C=CCCC4(C)C(=O)N3Cc3ccccc3)c2)cc1 (centres undefined) | -19% | 18µM* | nt | nt | nt | nt
CCCn1nc(C(=O)OCC(=O)N2CCCc3ccccc32)c2ccccc2c1=O | nt | nt | nt | nt | -31* | nt
COc1ccc(OC)c(-c2csc(NC(=O)CN3C(=O)C4CCCCC4C3=O)n2)c1 (centres undefined) | -40% | -4% | 6% | i | -4 | -12%
CC(O)(c1cccc(F)c1)c1nc(-c2cc3ccccc3o2)cs1 (centres undefined) | -34% | ? | nt | ? | -2 | 7%
COC(=O)C1=C(C)NC(=O)NC1c1ccc2ccccc2c1 (centres undefined) | -5% | 20% | -3% | i | -4 | -1%
CC(C)(C)C1=CC(=O)C(=O)C(C(C)(C)C)=C1 | -88% | 16µM* | 6% | 13µM* | 18 | nt
CCOC(=O)Cn1c(=O)c2c(nc(N3CCCCC3)n2C)n(C)c1=O | -4% | 12% | 4% | i | -2 | 7%
CC(=O)N1c2c(cc(Br)cc2S(=O)(=O)N2CCN(c3ccccc3)CC2)CC1C (centres undefined) | -8% | ? | 18% | i | -5 | -12%
CCOC(=O)C1(Cc2ccccc2)CCCN(C(=O)c2cnn(CC)c2)C1 (centres undefined) | 1% | 8% | -4% | i | -6 | 53%
O=C(Nc1ccccc1Cl)N1CCN(c2ccc3nnc(-c4ccc(F)cc4)n3n2)CC1 | 4% | ? | 8% | i | -4 | -23%
Cc1ccccc1C(=O)N1CC=C(c2c[nH]c3ccccc23)CC1 | nt | nt | nt | nt | 1 | nt
COC(=O)c1ccc2c(c1)C(C)(C)C(/C=C/c1ccc(O)cc1)=[N+]2C | 3.5µM* | 4µM* | ? | 7.9µM* | 7 | 3.2µM*
CCC(=O)NC(=S)Nc1cccc(Cl)c1N1CCCCC1 | -61% | 14µM* | 2% | i | -8 | -27%
COc1cccc(C(=O)Nc2ccc3oc(-c4ccc(F)cc4)cc(=O)c3c2)c1 | nt | nt | nt | nt | -35* | nt
SMILES | HepG2 viability | TGFb inhibitor | mIDH1 inhibitor | ATXN viability | LDHA inh | ATXN2 expr inh
O=C(NNC1=C(C(=O)C(F)(F)F)CCC1)c1cccc(Cl)c1 | 10µM* | ? | 8% | ? | -1 | ?
COc1ccc(-c2sc3cc(OC)ccc3c2-c2ccc(OCCN3CCCCC3)cc2)cc1 | nt | nt | nt | nt | 1 | 22µM*
CCc1ccc(OCC2c3cc(OC)c(OC)cc3CCN2C(=O)Cc2ccc(OC)c(OC)c2)cc1 (centres undefined) | -23% | 11µM* | -1% | i | 3 | ?
CCCC1([C@H](O)C/C=C/[C@H]2[C@H](O)CC(=O)[C@@H]2CCCCCCC(=O)OC)CCC1 | nt | nt | nt | 35µM* | nt | nt
Cc1cccc(N(C(=O)CCC(=O)Nc2cc(C)on2)C(C(=O)NC2CCCC2)c2ccc(C)o2)c1 (centres undefined) | 3% | -18% | -26% | i | -3 | 2%
Cc1ccc(NCCN(C)C)c2c(=O)c3cc(O)ccc3sc12 | -114% | ? | 2% | 27µM* | -16 | 11µM*
O=C(CSc1nc2[nH]c(=O)cc(O)c2s1)Nc1ccc(Cl)c(C(F)(F)F)c1 | -10% | -4% | -14% | i | 3 | 10%
CC(C)CCCC(C)NC(=O)C1CCN(c2nc(Cl)nc3nc[nH]c23)CC1 (centres undefined) | nt | nt | nt | nt | -1 | nt
Cc1cccc(OCc2nc(C)c(C(=O)Nc3cc(C)ccc3C)s2)c1 | nt | nt | nt | nt | -35* | nt
Cc1ccc(S(=O)(=O)N2CCN(S(=O)(=O)N(C)C)CC2)cc1 | -22% | ? | 7% | i | -4 | 1%
CCOC(=O)c1c(/N=C/c2ccccc2O)sc2c1CCC2 | 5% | -22% | 6% | i | 1 | -6%
COc1cccc(Nc2sc(C(=O)c3ccc(Cl)cc3)c(N)c2C(=O)NCc2ccc(C)cc2)c1 | -27% | 13µM* | -21% | nt | -1 | nt
O=C(c1cccs1)N1C[C@@H](n2cc(C3CC3)nn2)[C@H](O)C[C@@H]1c1ccc(Cl)cc1 | -10% | -14% | -13% | i | -36* | -8%
O=C(C[n+]1ccnc2ccccc21)c1ccc(Cl)cc1 | -12% | -30% | nt | nt | nt | nt
COC(=O)C1=C(C)N(Cc2ccccc2)C(=NCCc2c[nH]c3ccccc23)N[C@H]1c1cccc(F)c1 | -101% | ? | -8% | 22µM* | 2 | ?
Clc1cccc(C=Nc2cccc3c(N=Cc4cccc(Cl)c4)cccc23)c1 | nt | nt | nt | nt | 12 | nt
COc1cc(NC(=O)CSc2nnc3ccc(-c4cccnc4)nn23)cc(OC)c1 | 5% | -2% | 8% | i | -7 | 20%
COc1ccc(-c2ccc3c(c2)c(-c2cccs2)c(-c2cc(OC)cc(OC)c2)n3C)cc1 | -13% | -3% | -17% | i | -5 | -2%
CCc1nc2ccc(C(=O)N3CCN(S(=O)(=O)CC)CC3)cn2c1N(C)CCC(C)C | 3.2µM* | 0% | nt | i | -5 | 5%
CCC/C=C/c1ccc(CN2C(C(C)C)C(=O)N(Cc3cn(Cc4ccco4)nn3)CCS2(=O)=O)cc1 (centres undefined) | -109% | 11µM* | 8% | ? | 1 | ?

Source: PubChem (National Center for Advancing Translational Sciences (NCATS))
